Growth data for 9 compounds are collected here from PubChem BioAssay (NCI).

Compounds without any hit were thinned out: in the full panel of roughly 83,000, 20% have a hit.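 Growth was measured after 48 h exposure to one concentration of compound in 96-well plates. Values under 10 count as active.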 Values without a mark were called inactive. Active and inactive are the calls of the source.

Common to all, as to experiment: NCI-60 one-dose screen, 48 h (100 = growth as untreated, 0 = no growth, -100 = all killed)
One test deals with SK-MEL-2 melanoma. Particulars: 10 µM unless noted.
The next test relates to EKVX NSCLC. The following applies: 10 µM unless noted.
In another test the test system is SN12C renal. Particulars: 10 µM unless noted.
Another test concerns UO-31 renal. The following applies: 10 µM unless noted.
Another test has as its system TK-10 renal. Particulars: 10 µM unless noted.
In a further test the test system is ACHN renal. Particulars: 10 µM unless noted.
A further test deals with A498 renal. Particulars: 10 µM unless noted.
In another test the test system is CCRF-CEM leukemia. The following applies: 10 µM unless noted.
The test system of another test is MOLT-4 leukemia. The following applies: 10 µM unless noted.
In another test the test system is SR leukemia. Particulars: 10 µM unless noted.
For a further test, the system named is RPMI-8226 leukemia. The following applies: 10 µM unless noted.
Another test deals with OVCAR-8 ovarian. Particulars: 10 µM unless noted.
A further test concerns OVCAR-5 ovarian. The following applies: 10 µM unless noted.
In a further test the test system is OVCAR-4 ovarian. The following applies: 10 µM unless noted.
The next test concerns SK-OV-3 ovarian. Particulars: 10 µM unless noted.
The next test has as its system IGROV1 ovarian. The following applies: 10 µM unless noted.
A further test relates to OVCAR-3 ovarian. The following applies: 10 µM unless noted.
The next test has as its system HS 578T breast. Particulars: 10 µM.
A further test deals with NCI/ADR-RES ovarian. The following applies: 10 µM unless noted.
The test system of another test is CAKI-1 renal. The following applies: 10 µM unless noted.

On to `O=C1OC(c2ccc(-c3ccccc3)cc2)=C/C1=C/c1c(Cl)cccc1Cl`, for which the growth is 105% in the test on SK-MEL-2 melanoma; 86% in the test on EKVX NSCLC; 95.3% with SN12C renal; 81.1% in the test on UO-31 renal; 88% in the test with TK-10 renal; 105% with ACHN renal. Moreover, the growth in the test with A498 renal is 93.5%; in the test with CCRF-CEM leukemia, -14% (active); with MOLT-4 leukemia it was 97.8%; with SR leukemia, 69.6%; in the test with RPMI-8226 leukemia it was 84.1%; in the test with OVCAR-8 ovarian it was 105%. Besides, the growth was 91.7% in the test on OVCAR-5 ovarian; 89.8% in the test with OVCAR-4 ovarian; 96.7% with SK-OV-3 ovarian; 95.4% in the test on IGROV1 ovarian; 97.1% in the test with OVCAR-3 ovarian; 85.6% in the test on HS 578T breast. Moreover, the growth in the test with NCI/ADR-RES ovarian was 99.3%.
On to `COc1ccc(/C=C/C(=O)c2ccc(NC(=O)CSc3nnc(-c4ccc(OC)cc4)n3-c3ccccc3)cc2)cc1`, for which the growth with SK-MEL-2 melanoma is 95.5%; in the test on EKVX NSCLC, 95.5%; in the test on SN12C renal it was 96.5%; with UO-31 renal it was 79.3%; with TK-10 renal it was 109%; in the test on ACHN renal it was 106%. In addition, the growth with A498 renal was 109%; in the test on CCRF-CEM leukemia, 95%; in the test with MOLT-4 leukemia it was 88%; in the test with RPMI-8226 leukemia, 77.5%; in the test on OVCAR-8 ovarian it was 92.2%; in the test on OVCAR-5 ovarian, 108%. In addition, the growth with OVCAR-4 ovarian is 100%; with SK-OV-3 ovarian, 100%; in the test with IGROV1 ovarian it was 111%; in the test on OVCAR-3 ovarian, 103%; in the test on HS 578T breast it was 91.2%; in the test with NCI/ADR-RES ovarian, 102%.
As for `COC(=O)CNS(=O)(=O)c1ccc2c(c1)Cc1cc(S(=O)(=O)NCC(=O)OC)ccc1-2`, the growth was 108% in the test with SK-MEL-2 melanoma; 99.6% with EKVX NSCLC; 97.5% in the test on SN12C renal; 87.1% in the test on UO-31 renal; 107% with TK-10 renal; 92.1% with CAKI-1 renal. Moreover, the growth in the test on A498 renal was 106%; in the test with CCRF-CEM leukemia it was 104%; in the test on MOLT-4 leukemia it was 99.8%; with SR leukemia, 102%; with RPMI-8226 leukemia, 103%; in the test with OVCAR-8 ovarian, 97.3%. The growth in the test with OVCAR-5 ovarian was 103%; with OVCAR-4 ovarian it was 102%; with SK-OV-3 ovarian, 97.7%; in the test on IGROV1 ovarian, 96.5%; in the test on OVCAR-3 ovarian, 102%; in the test with HS 578T breast, 95.7%. The growth in the test with NCI/ADR-RES ovarian is 105%.
Take `Cc1c(C)c(C)c([N+](=O)[O-])c([N+](=O)[O-])c1C`: the growth is 103% in the test on SK-MEL-2 melanoma; 90.7% with EKVX NSCLC; 98.7% with SN12C renal; 81.8% with UO-31 renal; 91.3% in the test with TK-10 renal; 98.9% with ACHN renal. Also, the growth in the test with CAKI-1 renal is 90.8%; in the test with CCRF-CEM leukemia, 121%; in the test on SR leukemia, 99.8%; in the test on RPMI-8226 leukemia it was 119%; with OVCAR-8 ovarian it was 102%; with OVCAR-5 ovarian, 84.5%. The values for the growth in the test with SK-OV-3 ovarian, with IGROV1 ovarian and with NCI/ADR-RES ovarian were 111%, 122% and 99.4%, respectively.
For `NC(N)=N/N=C\c1ccc(OCc2ccccc2)cc1`, the growth in the test with SK-MEL-2 melanoma was 86.6%; in the test on EKVX NSCLC, 88.6%; in the test on SN12C renal, 79.5%; in the test with UO-31 renal, 64.6%; in the test on TK-10 renal, 73.4%; in the test with ACHN renal it was 75.7%. Besides, the growth in the test on CCRF-CEM leukemia was 72.3%; in the test on MOLT-4 leukemia it was 73.8%; with SR leukemia, 75.4%; in the test on RPMI-8226 leukemia it was 83.4%; in the test on OVCAR-8 ovarian it was 89.1%; with OVCAR-5 ovarian it was 82.8%. In addition, the growth is 56.8% in the test on OVCAR-4 ovarian; 77.1% with SK-OV-3 ovarian; 77.7% in the test on IGROV1 ovarian; 74.4% in the test on OVCAR-3 ovarian; 80% in the test on NCI/ADR-RES ovarian.
With `O=C(Nc1ccc2ncnc(Nc3ccc(F)c(Cl)c3)c2c1)c1cccs1`, the growth with SK-MEL-2 melanoma is 90.7%; in the test on EKVX NSCLC, 44.5%; with SN12C renal, 45.6%; with UO-31 renal it was 27.8%; in the test with TK-10 renal it was 32.3%; in the test on ACHN renal it was 2.83% (active). For the same compound, the growth is 46% in the test on A498 renal; 76.9% in the test with CCRF-CEM leukemia; 71.9% in the test with MOLT-4 leukemia; 11.3% in the test with SR leukemia; 53% in the test with RPMI-8226 leukemia; 66.2% in the test with OVCAR-8 ovarian. Also, the growth with OVCAR-5 ovarian is 76.1%; in the test with OVCAR-4 ovarian, 47.1%; in the test with SK-OV-3 ovarian, 54%; in the test on IGROV1 ovarian, 38.7%; in the test on HS 578T breast, 72.2%; in the test with NCI/ADR-RES ovarian, 60.7%.
For `NC(N)=N/N=C\c1cccc(OCc2ccccc2)c1`, the growth with SK-MEL-2 melanoma is 61.4%; in the test with EKVX NSCLC, 80.7%; in the test with SN12C renal it was 86.6%; with UO-31 renal it was 63.9%; with TK-10 renal it was 78.6%; in the test with ACHN renal it was 87.4%. Besides, the growth with CCRF-CEM leukemia was 82.2%; in the test on MOLT-4 leukemia, 80.1%; in the test on SR leukemia, 19.4%; in the test on RPMI-8226 leukemia it was 69.6%; in the test on OVCAR-8 ovarian it was 89.3%; with OVCAR-5 ovarian, 85.3%. For the same compound, the growth in the test on OVCAR-4 ovarian is 64.3%; with SK-OV-3 ovarian it was 81.6%; with IGROV1 ovarian, 74.7%; in the test with OVCAR-3 ovarian it was 79.1%; in the test with NCI/ADR-RES ovarian it was 76.5%.
For `Clc1ccc2c(c1)-c1ccccc1C1=NCCN12`, the growth was -0.581% (active) in the test with SK-MEL-2 melanoma; 51.5% in the test with EKVX NSCLC; 29.1% in the test on SN12C renal; 10.8% with UO-31 renal; 20.1% with TK-10 renal; 14.1% with ACHN renal. Further, the growth with CAKI-1 renal was 29.4%; with CCRF-CEM leukemia, 28.4%; with MOLT-4 leukemia it was 17.1%; in the test with SR leukemia it was 8.25% (active); in the test on RPMI-8226 leukemia, 33%; with OVCAR-5 ovarian, 41.2%. The growth in the test on OVCAR-4 ovarian was 44.4%; in the test with SK-OV-3 ovarian, 36.9%; in the test with IGROV1 ovarian, 24.3%; in the test on OVCAR-3 ovarian it was 41.1%; with HS 578T breast it was 58.4%; in the test on NCI/ADR-RES ovarian, 26.3%.
On to `C/C(CC(=O)NNc1ccc([N+](=O)[O-])cc1)=N\Nc1ccc([N+](=O)[O-])cc1`, for which the growth in the test with SK-MEL-2 melanoma is 111%; in the test on EKVX NSCLC, 54.1%; with SN12C renal it was 68.9%; in the test with UO-31 renal, 40%; with TK-10 renal it was 93.4%; in the test with ACHN renal, 47.5%. For the same compound, the growth in the test with CAKI-1 renal is 31.3%; in the test on CCRF-CEM leukemia it was 48.6%; in the test with MOLT-4 leukemia, 29.2%; with SR leukemia, 46.9%; in the test on RPMI-8226 leukemia it was 72.1%; in the test with OVCAR-8 ovarian, 81.3%. Moreover, the growth was 48.8% with OVCAR-5 ovarian; 90.6% in the test with SK-OV-3 ovarian; 78.3% with IGROV1 ovarian; 73.7% in the test with OVCAR-3 ovarian; 49.7% in the test on NCI/ADR-RES ovarian.
